Test results: PubChem BioAssay
Active and inactive are the calls of the source. Unless noted, how the calls were made is not given here.

Experiments:
[1] = system: Wnt5a (protein binding on small-molecule microarray); test: Wnt5a binders on small-molecule microarray, primary screen, biophysical, 635/667 nm fluorescence (AID 1142); conditions: 635 nm fluorescence, higher = more signal;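 further: fluorescence read at 667 nm with signal to noise per printed feature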
[2] = cell viability in Huh7 cells, primary screen, cytotoxicity control for HCV replication inhibitor project, CellTiter-Glo luminescence, basal, 48 h (AID 1143); conditions: Huh7 HCV replicon, higher = more signal, called active from +8 up or from −8 down;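 further: Huh7 hepatoma cells carrying a hepatitis C replication reporter with no stimulus; test concentration not given here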
[3] = P. aeruginosa biofilm formation inhibitors, primary screen, PAO1 strain, BacTiter-Glo luminescence, LB-PBS (AID 1144); conditions: 12 h, higher = more signal
[4] = CREB reporter modulators without forskolin, primary screen, cell-based, PC12, CRE-LacZ reporter, unstimulated (AID 1145); conditions: no forskolin, luminescence, 4.5 h, higher = more signal, called active from +8 up or from −8 down
[5] = CREB reporter modulators under forskolin, primary screen, cell-based, PC12, CRE-LacZ reporter, forskolin-stimulated (AID 1146); conditions: luminescence, 4.5 h, higher = more signal, called active from +8 up or from −8 down;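 further: PC12 cells with 6xCRE LacZ reporter stimulated by forskolin 10 µM; beta-galactosidase reporter signal reflecting CREB driven transcription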
[6] = molecular target: Streptavidin (Streptomyces avidinii) (UniProt P22629); test: streptavidin binders on small-molecule microarray, primary screen, artefact control for SMM compound annotation, biophysical, 635/667 nm fluorescence (AID 1147); conditions: streptavidin binding, higher = more signal;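 further: signal reflects streptavidin binding to arrayed compounds as a control protein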
Sequence of Streptavidin (Streptomyces avidinii) (P22629 whole entry, looked up): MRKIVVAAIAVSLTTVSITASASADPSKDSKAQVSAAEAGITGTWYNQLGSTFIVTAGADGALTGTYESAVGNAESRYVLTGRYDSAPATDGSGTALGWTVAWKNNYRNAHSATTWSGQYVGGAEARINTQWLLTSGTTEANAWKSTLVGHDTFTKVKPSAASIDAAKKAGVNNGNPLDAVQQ

[7] = small-molecule binders of probe aInhba, primary screen, biochemical, small-molecule microarray, 635/667 nm fluorescence (AID 1148); conditions: higher = more signal;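 further: score merges 667nm spot fluorescence with signal-to-noise for antibody binding to printed compounds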
Torsin-1A (Homo sapiens) [8] = molecular target: Torsin-1A (Homo sapiens) (UniProt O14656); test: torsin A binders from cell lysate, primary screen, small-molecule microarray, wild-type, 635/667 nm (AID 1149); conditions: COS7 hTOR1A-WT lysate, 635 nm fluorescence, higher = more signal
Sequence of Torsin-1A (Homo sapiens) (O14656 whole entry, looked up): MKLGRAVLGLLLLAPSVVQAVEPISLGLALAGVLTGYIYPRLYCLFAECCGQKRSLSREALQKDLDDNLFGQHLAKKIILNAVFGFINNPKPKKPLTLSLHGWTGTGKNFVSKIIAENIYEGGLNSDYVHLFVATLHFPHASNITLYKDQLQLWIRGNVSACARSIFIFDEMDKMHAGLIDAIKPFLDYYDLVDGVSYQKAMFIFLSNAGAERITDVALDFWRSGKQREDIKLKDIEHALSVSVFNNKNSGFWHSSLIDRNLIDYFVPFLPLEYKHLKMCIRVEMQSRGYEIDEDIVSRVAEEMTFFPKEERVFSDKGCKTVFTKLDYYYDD

Torsin-1A (Homo sapiens) [9] = molecular target: Torsin-1A (Homo sapiens) (UniProt O14656); test: small-molecule binders of mutant TOR1A in lysate, primary screen, cell lysate, small-molecule microarray, COS7 lysate, 635/667 nm fluorescence (AID 1150); conditions: COS7 hTOR1A mutant lysate, 635 nm fluorescence, higher = more signal;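 further: score pools 667 nm emission and signal to noise measuring lysate protein binding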
[10] = system: Sonic hedgehog protein (Shh); test: small-molecule binders of Shh protein, primary screen, biochemical, small-molecule microarray, 635/667 nm fluorescence (AID 1151); conditions: small-molecule microarray binding, 635 nm fluorescence; higher = more signal;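 further: Shh protein binding to compounds spotted on small-molecule microarray slides; score combines spot fluorescence intensity with signal-to-noise across triplicate slides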

Compound	composite z-score [1]	z-score [2]	z-score [3]	z-score [4]	z-score [5]	composite z-score [6]	composite z-score [7]	composite z-score (Torsin-1A (Homo sapiens) [8])	composite z-score (Torsin-1A (Homo sapiens) [9])	composite z-score [10]
CCOC(=O)[C@@H]1[C@@H]2C(=O)N(CC)C(=O)[C@@H]2C[C@@H]1Sc1ccccc1	0.202	0.371 (inactive)	-0.868 (inactive)	0.136 (inactive)	1.04 (inactive)	0.603	0.0357	0.592	0.975	0.209
COC(=O)Cn1c(C(=O)N2CCCC2)cc2c1C[C@H]1CN(C(=O)c3ccccc3)[C@@](Cc3ccc(F)cc3)(C(=O)OC)[C@@H]21	-0.164	-1.83 (inactive)	-0.288 (inactive)	-0.182 (inactive)	0.105 (inactive)	1.59	-0.123	0.895	-0.137	-0.271
CCOc1cc(C(O)C2C=CC3C(=O)N(C)C(=O)C3N2N2CCCCC2)ccc1O (stereo not given)	0.194	0.862 (inactive)	-0.401 (inactive)	0.433 (inactive)	-0.499 (inactive)	0.3	-0.137	0.28	0.221	0.0937
Cc1ccc(F)cc1S(=O)(=O)N[C@@H]1CCN(Cc2ccc(Oc3ccccc3)cc2)C1	-0.123	-4.83 (inactive)	0.913 (inactive)	0.677 (inactive)	0.865 (inactive)	-0.235	-0.0403	0.575	0.251	1.07
C[n+]1ccc(CCCO)cc1	0.749	-0.0513 (inactive)	-0.601 (inactive)	0.182 (inactive)	0.58 (inactive)	-0.902	0.196	-0.653	-0.0965	2.16
COc1ccc([Si](C)(C)[C@H]2[C@H](CCn3cc(CCO)nn3)O[C@@]3(C(=O)N(Cc4ccc(N5C(=O)c6cccc7cccc5c67)cc4)c4ccccc43)[C@@H]2C)cc1	0.426	-7.91 (inactive)	-0.152 (inactive)	1.12 (inactive)	-0.213 (inactive)	0.798	-0.0933	0.316	0.238	2.08
CCOC(=O)C[C@H]1[C@H](OC(=O)c2ccc(-c3ccccc3)cc2)[C@@H](NC(=O)c2ccc3ccccc3c2)c2cc(OCCCO)ccc2N1C(=O)c1ccc2ccccc2n1	0.0577	0.866 (inactive)	-0.0546 (inactive)	-0.593 (inactive)	-0.611 (inactive)	1.02	0.106	0.138	0.527	0.539
CCCCN1CC=CC23O[C@@H]4/C=C\CCC(C)OC(=O)C4[C@H]2C(=O)N(CCCCCCO)[C@@H]3C1=O (stereo not given in full)	0.0569	0.745 (inactive)	-0.72 (inactive)	0.61 (inactive)	-0.0292 (inactive)	-0.519	-0.239	1.08	2.16	-0.57
CCOC(=O)C[C@H]1[C@H](OC(=O)c2ccccc2-c2ccccc2)[C@@H](NC(=O)CC(C)C)c2cc(OCCCO)ccc2N1C(=O)c1ccc2ccccc2n1	0.0056	-0.431 (inactive)	1.51 (inactive)	8.37 (active)	0.724 (inactive)	0.543	-0.016	0.0167	0.0401	0.196
COc1cc(CO)cc(I)c1O[C@H]1C=C(C(=O)NCCO)C[C@@H](N(Cc2ccc(F)cc2)C(=O)C2CCCO2)[C@@H]1O (stereo not given in full)	-0.212	-0.457 (inactive)	-0.583 (inactive)	0.949 (inactive)	-1.24 (inactive)	-0.274	-0.227	-0.0326	-0.0306	0.399
CC(C)OC(=O)CC(=O)CC(O)c1cccc(C#N)c1 (stereo not given)	0.167	-2.13 (inactive)	-0.461 (inactive)	-0.63 (inactive)	-0.291 (inactive)	1.35	0.0841	0.863	1.97	-0.206
C[C@H]1C2=C3C(CC[C@H]4C(OCc5ccc(F)cc5C(F)(F)F)OC[C@](C)([C@@H]34)N(C(=O)OC(C)(C)C)C2)C(CO)C1CO (stereo not given in full)	0.24	-2.85 (inactive)	0.36 (inactive)	0.779 (inactive)	0.677 (inactive)	1.38	-0.0214	0.28	0.222	-1.38
Cc1ccc(S[C@]2(C(=O)NCC(F)(F)F)CC(=O)N(Cc3ccccc3)[C@@H]2c2ccc(CO)cc2)cc1	-0.264	-4.85 (inactive)	-0.485 (inactive)	0.829 (inactive)	0.906 (inactive)	-1.23	0.0171	-0.2	-0.238	-0.243
[N-]=[N+]=Nc1ccccc1C[C@]1(C(=O)NCc2ccccc2)N=C(c2ccc(OCCCO)cc2)O[C@H]1c1ccccc1	0.307	-3.03 (inactive)	-0.523 (inactive)	-0.585 (inactive)	1.15 (inactive)	1.44	0.192	0.403	0.687	-0.312
COc1ccc([Si](C)(C)[C@@H]2[C@@H](CCn3cc([C@H](O)c4ccccc4)nn3)O[C@]3(C(=O)N(Cc4ccc(N5CCOC5=O)cc4)c4ccccc43)[C@H]2C)cc1	0.127	-3.81 (inactive)	-0.41 (inactive)	-0.0533 (inactive)	-0.0224 (inactive)	0.204	-0.128	1.15	1.14	1.85
CC(C)(C)OC(=O)CC[C@@]1(C(=O)O)N=C(c2ccc(OCCCO)cc2)O[C@@H]1c1ccccc1CN=[N+]=[N-]	0.48	0.625 (inactive)	-0.21 (inactive)	-0.128 (inactive)	-0.912 (inactive)	0.725	0.239	0.0835	0.104	-1.03
CC(C)(C)N1CC=CC23O[C@@H]4C=CCOC(=O)[C@@H]4[C@H]2C(=O)N(CCCO)[C@@H]3C1=O (stereo not given in full)	-0.56	-1.97 (inactive)	0.0204 (inactive)	0.321 (inactive)	0.0029 (inactive)	-1.48	-0.317	0.213	-0.0267	-0.471
CCCCN1CC=CC23O[C@@H]4C=CCOC(=O)[C@@H]4[C@H]2C(=O)N(CCCO)[C@@H]3C1=O (stereo not given in full)	-0.133	-1.98 (inactive)	-0.766 (inactive)	-0.757 (inactive)	1.47 (inactive)	-0.808	-0.23	0.222	-0.107	-0.512
C=CCNC(=O)[C@@H]1[C@H]2C(=O)O[C@H](c3ccccc3)[C@H](c3ccccc3)N2[C@H](c2ccccc2OCCO)[C@@]12C(=O)N(C(=O)OCCOC)c1ccc(C#CC3=CCCCC3)cc12	0.18	-4.3 (inactive)	-0.348 (inactive)	0.0614 (inactive)	-1.49 (inactive)	0.497	-0.146	0.458	0.669	0.634
O=C1NC(=O)C2C1C=CC(C(O)c1c(F)cccc1Cl)N2Nc1ccccn1 (stereo not given)	0.233	0.63 (inactive)	0.475 (inactive)	0.0535 (inactive)	0.204 (inactive)	-0.201	-0.0195	0.355	0.222	-0.0146
Cc1ccc(S[C@]2(C(=O)NC(C)C)CC(=O)N(C3Cc4ccccc4C3)[C@@H]2c2ccc(CO)cc2I)cc1	-0.511	-1.83 (inactive)	-0.0878 (inactive)	0.622 (inactive)	1.28 (inactive)	-0.959	-0.355	-1.49	-0.009	-0.274
O=C(CCCCCCC(=O)Nc1ccccc1)N/N=C/c1ccccc1	-0.343	0.0796 (inactive)	0.99 (inactive)	5.11 (inactive)	0.0631 (inactive)	-0.184	0.0074	0.577	0.146	0.0351
COc1cc2c(cc1OC)CN(C(=O)[C@@H]1[C@H]3C(=O)O[C@H](c4ccccc4)[C@H](c4ccccc4)N3[C@H](c3ccccc3OCCO)[C@@]13C(=O)Nc1ccc(C#CC4(O)CCCCCC4)cc13)CC2	0.0109	-2.91 (inactive)	-0.0135 (inactive)	-0.788 (inactive)	-0.749 (inactive)	0.445	-0.0523	0.825	0.827	0.791
NCCCCCCNC(=O)[C@@H]1C[C@@H]2C(=O)N3CCC[C@H]3C(=O)N2[C@@H]1c1ccc(O)cc1	0.236	-0.118 (inactive)	-0.515 (inactive)	0.826 (inactive)	-0.615 (inactive)	1.01	-0.323	0.592	0.513	2
C=CCN1C(=O)[C@@]2(O[C@@H](CCO)[C@H]([Si](C)(C)c3ccc(OC)cc3)[C@H]2C)c2cc(N3C(=O)c4ccccc4Oc4ccccc43)ccc21	0.485	-7.93 (inactive)	-1.4 (inactive)	18.4 (active)	-3.87 (inactive)	0.031	-0.102	-0.331	-0.0355	0.23
C=CCOC(=O)[C@@H]1[C@H]2C(=O)O[C@H](c3ccccc3)[C@H](c3ccccc3)N2[C@H](c2ccc(OCCOC(=O)[C@H]3C[C@H]4C(=O)N[C@@H](CC(C)C)C(=O)N4[C@H]3c3ccc(O)cc3)cc2)[C@@]12C(=O)Nc1ccc(I)cc12	0.504	-0.141 (inactive)	0.0488 (inactive)	0.277 (inactive)	-1.14 (inactive)	0.324	-0.102	1.33	1.33	1.97
NCCCCCNC(=O)[C@@H]1C[C@@H]2C(=O)N[C@@H](CCCCN)C(=O)N2[C@@H]1c1cccc(OCCO)c1	0.331	0.21 (inactive)	-0.85 (inactive)	-0.541 (inactive)	-0.304 (inactive)	0.302	-0.331	0.247	-0.02	1.55
C[C@@H](OCc1ccccc1)C1NC(=O)[C@@]23C(=O)N[C@@H](Cc4ccccc4)C2[C@H](C)[C@@]2(C)O[C@H]2C3/C=C/C/C=C\CNC(=O)CNC1=O (stereo not given in full)	-0.556	-2.16 (inactive)	-0.295 (inactive)	-0.962 (inactive)	-0.88 (inactive)	-0.918	-0.105	0.333	-0.104	1.24
CC=CC(O)C1C=CC2C(=O)N(c3ccccc3)C(=O)C2N1Nc1ccccc1 (stereo not given)	0.859	0.973 (inactive)	-1.33 (inactive)	0.0501 (inactive)	-0.741 (inactive)	1	0.337	0.358	0.285	0.0322
